Calls of active or inactive are those of the source. Rule for the calls: active = hit-call score of the fitted dose curve at least 0.9, where 1 is the maximum; inactive = score below 0.9.

Our source for the outcome and AC50 values is PubChem BioAssay (EPA / NIEHS).

The target of the assay is Signal transducer and activator of transcription 3 (Homo sapiens) (UniProt P40763). In words: ATG_STAT3_CIS: Attagene CIS-FACTORIAL HepG2 Assay for human Signal Transducer and Activator of Transcription 3 (STAT3) (AID 2282963). As to conditions: HepG2, Attagene cis-factorial STAT3 reporter transcription; actives raise or lower the signal. Here is the method: ATG_CIS is a cell-based, multiplexed-readout assay that uses HepG2, a human liver cell line, with measurements taken at 24 hours after chemical dosing in a 24-well plate.ATG_STAT3_CIS is one of 52 assay component(s) measured or calculated from the ATG_CIS assay. It is designed to make measurements of mRNA induction, a form of inducible reporter, as detected with fluorescence intensity signals by Reverse transcription polymerase chain reaction (RT-PCR) and Capillary electrophoresis technology.Data from the assay component ATG_STAT3_CIS was analyzed into 1 assay endpoint. This assay endpoint, ATG_STAT3_CIS, was analyzed with bidirectional fitting relative to DMSO as the negative control and baseline of activity. Using a type of inducible reporter, measures of mRNA for gain or loss-of-signal activity can be used to understand the reporter gene at the transcription factor-level as they relate to the gene STAT3. Furthermore, this assay endpoint can be referred to as a primary readout, because this assay has produced multiple assay endpoints where this one serves a reporter gene function. To generalize the intended target to other relatable targets, this assay endpoint is annotated to the dna binding intended target family, where the subfamily is stat protein.
Chain of Signal transducer and activator of transcription 3 (Homo sapiens) (P40763 whole entry, looked up): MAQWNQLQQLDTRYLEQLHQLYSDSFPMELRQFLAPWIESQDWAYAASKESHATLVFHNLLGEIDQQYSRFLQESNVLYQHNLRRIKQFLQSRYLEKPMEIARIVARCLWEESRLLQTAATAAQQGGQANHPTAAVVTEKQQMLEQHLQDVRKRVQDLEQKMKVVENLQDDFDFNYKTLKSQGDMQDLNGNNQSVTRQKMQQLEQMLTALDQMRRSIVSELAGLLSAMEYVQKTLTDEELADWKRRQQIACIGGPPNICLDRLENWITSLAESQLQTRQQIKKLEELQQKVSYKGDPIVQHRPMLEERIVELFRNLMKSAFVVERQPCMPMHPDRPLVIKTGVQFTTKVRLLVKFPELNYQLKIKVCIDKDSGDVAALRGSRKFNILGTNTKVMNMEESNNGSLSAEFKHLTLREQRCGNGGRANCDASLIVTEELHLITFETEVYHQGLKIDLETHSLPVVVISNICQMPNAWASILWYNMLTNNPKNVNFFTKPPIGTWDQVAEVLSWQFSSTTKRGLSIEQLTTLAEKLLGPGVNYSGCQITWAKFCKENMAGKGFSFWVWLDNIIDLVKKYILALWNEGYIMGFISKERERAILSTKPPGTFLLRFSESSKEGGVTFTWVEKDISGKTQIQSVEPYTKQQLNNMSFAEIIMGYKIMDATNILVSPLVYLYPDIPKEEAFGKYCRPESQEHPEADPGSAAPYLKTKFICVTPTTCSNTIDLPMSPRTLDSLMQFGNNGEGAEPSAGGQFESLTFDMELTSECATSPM
Human liver HepG2 cells are transiently transfected with multiple reporter transcription units (MRTUs) in 6-well plates using FuGene 6 reagent (Roche; 3 ml FuGene/1 mg DNA). The MRTU constructs are regulated by a cis-regulating element (promoter). […] A major difference between the CIS and TRANS system is that in CIS activities of endogenous TFs are measured, whereas the TRANS assay evaluates changes in activities of exogenous, chimeric NR-Gal4 proteins. […] At the end of 24 hour incubation, total RNA was isolated using TriZol reagent (Invitrogen). The isolated RNA is then reverse-transcribed using oligo(dT) primer and Mo-MLV reverse transcriptase (Invitrogen) with DNAse I (Ambion) treatment for 30 min. The one-tenth of the produced cDNA was amplified by PCR using Taq DNA polymerase (Invitrogen) and two reporter sequence-specific primers. The PCR products were fluorescently labeled by primer extension with 6-arboxyfluorescein (6-FAM) 5'-labeled reporter sequence-specific primer (2 min at 95 C, 20 s at 68 C and 10 min at 72 C) and these products were digested with 5U of HpaI (New England Biolabs) for 2h at 37 C. The fragments were purified using Qiaquick PCR columns (Qiagen), analyzed on an ABI 3130xL genetic analyzer (Applied Biosystems) with peak positions identified by using a set of X-rhodamine (ROX)-labeled MapMarker1000 molecular weight standards (BioVentures). The raw capillary electrophoresis data was processed using Attagraph software (Attagene).
For the compound `CC(=O)Oc1ccc(C)cc1`, the compound was called inactive.
Still for that read-out and setting: the same measure for `O=C1CCCCCN1SSN1CCCCCC1=O`: “inactive”; for `N=c1ccn2c(n1)O[C@H]1[C@H](O)[C@@H](CO)O[C@H]12`: “inactive”.
Consider `N#[N+]c1ccc2c(S(=O)(=O)[O-])cccc2c1O`, for which the result was inactive.
The same measure, in the same setting: the same measure for `CC(C)(C)c1ccc(N)cc1`: “inactive”; for `C=C(C)C(=O)OCC(C)C`: “inactive”; for `O=C1CCCC1`: “inactive”.
Same read-out and setting: the same measure for `C1=Cc2ccccc2C1`: “inactive”; for `CC(=O)c1ccc2c(c1)CCCC2`: “inactive”; for `O=CN1CCCCC1`: “inactive”.
In the case of `C=CC(=O)OCCOC(=O)C=C`, the call was inactive.
The same measure, in the same setting: the same measure for `OC1OCCOC1O` (stereo not given): “inactive”; for `Nc1ccc(N=Nc2ccccc2)c(N)n1`: “inactive”.
As usually defined, the AC50 is the concentration giving half of the maximal activity seen. Take `C=CC(=O)OCC(Br)CBr` (stereo not given): the AC50 is 121 µM (active).
`CC(C)c1ccc2c(C(C)C)cc(C(C)C)c(S(=O)(=O)O)c2c1`: the result was inactive.
On the same count and under the same terms, the same measure for `CC(=O)c1ccc[nH]1`: “inactive”; for `NC(=O)c1ccccc1O`: “inactive”; for `C=CC(C)(C)C`: “inactive”.
`Cc1ccccc1C`: the compound was called inactive.
Regarding `O=C(O)Cc1c(Cl)ccc(Cl)c1Cl`, the call was inactive.
Still for that read-out and setting: under `CC(C)(C)C(=O)CCc1ccc(Cl)cc1` stands “inactive”; under `CCCCC(CC)CCC(CC(C)C)OS(=O)(=O)O` (stereo not given), “inactive”; under `O=c1c2ccccc2oc2ccccc12`, “inactive”.
With `[Cl][Bi]([Cl])([c]1ccccc1)([c]1ccccc1)[c]1ccccc1`, the outcome was inactive.
The same measure, in the same setting: under `O=S1(=O)OC(c2ccc(O)cc2)(c2ccc(O)cc2)c2ccccc21` stands “inactive”; under `CCOC(=O)[C@H](C)O`, “inactive”; under `COC(=O)c1sccc1S(N)(=O)=O`, “inactive”.
On the same count and under the same terms, under `CCc1ccc2c(c1)C(=O)c1ccccc1C2=O` stands “inactive”; under `Cc1ccc2c(c1)C(=O)c1ccccc1C2=O`, “inactive”; under `O=S(=O)(O)c1ccccc1C=Cc1ccc(-c2ccc(C=Cc3ccccc3S(=O)(=O)O)cc2)cc1`, “inactive”.
As to `Clc1nc2ccccc2s1`, the compound was classed as inactive.
The same measure, in the same setting: under `C=C(C)C(=O)OCCOc1ccccc1` stands “inactive”; under `CC(C)c1ccc(C#N)cc1`, “inactive”.
Same read-out and setting: the same measure for `CCCCC(CC)COC(=O)c1ccccc1O` (stereo not given): “inactive”.
On the same count and under the same terms, under `CC(=O)[C@H]1[C@H](C#N)C[C@H]2[C@@H]3CC=C4C[C@@H](O)CC[C@]4(C)[C@H]3CC[C@@]21C` stands “inactive”.
As for `C[C@]12CCC(=O)C=C1CC[C@@H]1[C@@H]2C(=O)C[C@@]2(C)[C@H]1CC[C@]2(O)C(=O)CO`, the outcome was inactive.
Still for that read-out and setting: under `CCOC(=O)c1ccc(N(C)C)cc1` stands “inactive”.
Same read-out and setting: the same measure for `CCOCC(=O)O`: “inactive”; for `O=S(=O)(O)c1cc(S(=O)(=O)O)c2ccc3c(S(=O)(=O)O)cc(S(=O)(=O)O)c4ccc1c2c43`: “inactive”; for `COCC(C)N` (stereo not given): “inactive”.
